Bioassay records: PubChem, National Center for Advancing Translational Sciences (NCATS)
ALOX12 inh: Primary qHTS assay for inhibitors of human arachidonate 12S-lipoxygenase (ALOX12): Round 2; Polyunsaturated fatty acid lipoxygenase ALOX12 (Homo sapiens), P18054; purified 12hLO, xylenol orange hydroperoxide absorbance; Potency, µM (series often up to 108 µM), for inactives: at the highest dose activity change, negative = inhibition, actives largely listed as inhibitors; hit rate 1.1% among 580,000; AID 1671190, 2021; note: potency is the fitted concentration of half-maximal effect; % is set by controls: 0 for no effect and ±100 for the full control effect
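Purified human 12hLO at 150 nM in 25 mM Hepes, 0.01% Triton X-100, pH 7.0, preincubated 15 min at room temperature with compound. Reaction started with 40 uM arachidonic acid, 30 min at room temperature. Hydroperoxide measured by Fe-xylenol orange, 573/405 nm absorbance ratio.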
POLI inh: qHTS for Inhibitors of Polymerase Iota | DNA polymerase iota (Homo sapiens), Q9UNA4 | Pol iota fluorescent replication assay, 10 min | Potency, µM (titrated, usually from 115 µM), for the others: at the top dose activity, negative = inhibition, hits mostly inhibitors | hit rate 1% among 390,000 | AID 588590, 2011; note: potency is the fitted concentration of half-maximal effect
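Fluorescent replication assay read twice, at 0 min and 10 min after adding 50 nM (final) substrate. Enzyme (10 nM) and compounds were first incubated 15 min at room temperature; enzyme-free buffer wells were negative controls.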
PI5P4Ka inh: qHTS for Inhibitors of phosphatidylinositol 5-phosphate 4-kinase (PI5P4K); Phosphatidylinositol 5-phosphate 4-kinase type-2 alpha (Homo sapiens), P48426; max response, %; hit rate 1.2% among 330,000; PI5P4Kalpha enzyme, ADP-Glo luminescence, 60 min; stronger effect = lower value; active = max response of -50% or lower; inconclusive = between -30% and -50%; inactive = -30% or higher; note: value at the top dose of about 77 µM; % is set by controls: 0 for no effect and ±100 for the full control effect
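PI5P4Kalpha ADP-Glo assay; 5 microM ATP final; 60 min RT reaction; HEPES pH 7.4/EGTA/CHAPS, 5% DMSO; controls lacking substrate or enzyme; luminescent end-point.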
POLH inh: qHTS for Inhibitors of Polymerase Eta. hit rate 1.2% among 390,000. Potency, µM (series often up to 114 µM), without a hit: top-dose activity change, negative = inhibition, actives largely listed as inhibitors. AID 588591, 2011. recombinant Pol eta, fluorescent DNA replication assay. DNA polymerase eta (Homo sapiens), Q9Y253; note: potency is the fitted concentration of half-maximal effect; % is set by controls: 0 for no effect and ±100 for the full control effect
Target sequence (Q9Y253 whole entry, looked up): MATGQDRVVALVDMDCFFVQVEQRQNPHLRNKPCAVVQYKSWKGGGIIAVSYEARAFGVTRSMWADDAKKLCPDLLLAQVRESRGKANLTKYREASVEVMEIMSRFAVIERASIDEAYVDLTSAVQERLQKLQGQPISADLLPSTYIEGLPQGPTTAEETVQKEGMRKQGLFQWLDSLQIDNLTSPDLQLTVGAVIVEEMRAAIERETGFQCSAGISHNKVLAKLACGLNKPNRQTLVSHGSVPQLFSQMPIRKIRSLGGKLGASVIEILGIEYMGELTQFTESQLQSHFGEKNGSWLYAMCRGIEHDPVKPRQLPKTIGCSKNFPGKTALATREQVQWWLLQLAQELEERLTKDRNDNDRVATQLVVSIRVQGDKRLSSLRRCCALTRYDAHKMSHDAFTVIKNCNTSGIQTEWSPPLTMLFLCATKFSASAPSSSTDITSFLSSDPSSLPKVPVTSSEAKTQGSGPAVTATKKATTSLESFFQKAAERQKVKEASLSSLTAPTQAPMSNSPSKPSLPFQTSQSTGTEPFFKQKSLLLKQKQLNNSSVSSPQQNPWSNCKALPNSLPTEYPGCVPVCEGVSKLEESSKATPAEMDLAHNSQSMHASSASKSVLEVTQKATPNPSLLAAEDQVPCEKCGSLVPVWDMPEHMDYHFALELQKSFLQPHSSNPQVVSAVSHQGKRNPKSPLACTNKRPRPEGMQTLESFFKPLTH
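Fluorescent replication assay: 50 nM final substrate added after a 15 min room-temperature compound preincubation with 10 nM enzyme. Signal taken at 0 min and again at 10 min.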
POLK inh: qHTS for Inhibitors of Polymerase Kappa; DNA polymerase kappa (Homo sapiens), Q9UBT6; purified Pol kappa, fluorescent DNA synthesis assay, 10 min; Potency, µM (doses to about 107 µM), for inactives: at the top dose activity, negative = inhibition, hits mostly inhibitors; hit rate 0.53% among 400,000; AID 588579, 2011; note: potency is the fitted concentration of half-maximal effect; % is set by controls: 0 for no effect and ±100 for the full control effect
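Kinetic fluorescence screen: compound preincubated 15 min RT with 10 nM enzyme; 50 nM substrate (final) initiates; reads at 0/10 min.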
Pol beta inh: qHTS Assay for Inhibitors of DNA Polymerase Beta | P06746 | Pol beta primer extension/strand displacement, fluorescence kinetic | Potency, µM (series often up to 114 µM), inactives show at the top dose activity change, negative = inhibition, most hits filed as inhibitors | hit rate 1.3% among 340,000 | AID 485314, 2010; note: potency is the fitted concentration of half-maximal effect; % is set by controls: 0 for no effect and ±100 for the full control effect
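Enzyme-only controls used 10 nM Pol beta; buffer lacking enzyme served as negative control. Compound preincubated 15 min, then 50 nM substrate added; 0 and 10 min reads at room temperature.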
* = called active by the depositor; i = inactive; ? = inconclusive; / = no result given; ! = not confirmed by another sample; [ ] = dose if it differs, or a comment. A selection: hits, their analogues and other compounds. The true share with any hit is near 2.9%. Unless noted, calls come from the whole dose curve; as a rule, active = well fitted inhibition curve with a large enough effect; inconclusive = small, poorly fitted or top-dose-only effect, or another doubt; inactive = no such curve, though single readings can be large or run the other way.

SMILES	ALOX12 inh	POLI inh	PI5P4Ka inh	POLH inh	POLK inh	Pol beta inh
O=C(COc1coc(CN2CCCCC2)cc1=O)NCc1ccccc1F	15%	/	/	/	/	/
COc1cc(/C=C2/CC/C(=C/c3ccc(O)c(OC)c3)C2=O)ccc1O	10%	40µM*	-25	35µM*	?	18µM*
O=C(CNS(=O)(=O)Cc1ccccc1)NNc1ccccc1	40µM*	/	-7	/	/	/
CC(=O)Nc1nnc(SCc2cc(=O)c3cccc(C)c3[nH]2)s1	-17%	10%	/	?	2%[60.1 µM]	-14%
O=C1CCCc2c1sc1nc3n(c(=O)c21)CCCCC3	-16%	15%	2	-12%	0%	29%
O=C(N/N=C/c1c[nH]c2ccccc12)c1ccc(O)c(O)c1	/	?	?	?	?	45µM*
COc1ccc(C(C(=O)O)N2CCN(Cc3csc(C)n3)CC2)c(C)c1 (configuration not stated)	22µM*	/	/	/	/	/
Cc1cc(=O)oc2cc(OCC(=O)N3CCN(c4ccc(F)cc4)CC3)ccc12	0%	40µM*	3	-7%	?	20%
Cc1ccc(CN(C)C(=O)CCc2nc3sc4c(c3c(=O)[nH]2)CCCC4)o1	?	18µM*	?	22µM*	-40%	25µM*
COc1ccc(CNC(=O)CCc2c(C)c3cc4c(C)c(C)oc4cc3oc2=O)cc1OC	-11%	-16%	/	-17%	-18%	1.6µM*
Cc1c(C(=O)N2CCC(c3nc4ccccc4o3)CC2)oc2ccc(F)cc12	-2%	/	/	/	/	/
CC(C)(C)OC(=O)NCCC(=O)NC1CCCCC1	3%	/	/	/	/	/
O=C(O)c1cc(-n2cccc2)ccc1N1CCOCC1	-3%	-28%[58.9 µM]	6	50µM*	?	0%
CC(C)(C)N1NC2(CCCCC2)NC1=S	?	27%	-58*	-1%	4%	9%
Cc1oc(-c2ccccc2F)nc1CS(=O)CC(=O)NCc1ccc(Cl)cc1 (configuration not stated)	-16%	32%	-2	-18%	0%	-3%
CN1CCN(CCOc2ccc3cc(-c4ccccc4)c(=O)oc3c2)CC1	14%	/	/	/	/	/
Cn1c2c(c(=O)n(C)c1=O)C(c1ccccc1F)C(C#N)=C(N)O2 (configuration not stated)	?	?	4	-4%	-15%	2%
COc1ccc(NC(=O)CSc2nc(O)cc(=O)[nH]2)c(OC)c1	1%	2%	-7	-8%	1%	-30%
Cc1nn2c(c1-c1ccccc1C(C)C)N(Cc1cccc(C(=O)O)c1)CCC2	0%[176 µM]	/	/	/	/	/
O=C(Nc1ccc(O)c(-c2nc3ccccc3o2)c1)c1ccc([N+](=O)[O-])o1	11%	/	/	/	/	/
c1ccc(-c2nc(-c3ccco3)n3ccccc23)cc1	?	-6%	?	?	-8%	35µM*
COc1ccc(N2CCN(C(=O)C3Cc4ccccc4CN3C(=O)c3ccco3)CC2)cc1 (configuration not stated)	4%	-1%	3	-3%	-17%	/
COc1ccc(CN2C(=O)N(c3ccc(OC)cc3)C(=O)C2CC(=O)Nc2ccccc2)cc1 (configuration not stated)	9%	-2%	1	-1%	1%	33%
CCN(CC)C(CNC(=O)Nc1cccc(C(=O)N2CCOCC2)c1)c1ccsc1 (configuration not stated)	24%	/	/	/	/	/
Cc1cc(C)c(NC(=O)Cn2nnc3sc4c(c3c2=O)CCC(C(C)(C)C)C4)c(C)c1 (configuration not stated)	-11%	10%	/	/	0%	33%
SMILES	ALOX12 inh	POLI inh	PI5P4Ka inh	POLH inh	POLK inh	Pol beta inh
COc1cc(/C=C(/C#N)C(=O)Nc2cccc3ncccc23)cc(OC)c1OC	16µM*	/	/	/	/	/
C/C(=N\NC(=O)c1cc2ccccc2cc1O)c1ccc2c(c1)OCO2	428%	?	-67*	0%	?	?
COc1ccc(N2Cc3cccc(C(=O)NC(C)CCc4ccco4)c3C2=O)cc1 (configuration not stated)	-6%	?	-11	22µM*	?	7.9µM*
CCCCCOc1ccc(C(N)C(=O)OCC)cc1 (configuration not stated)	20µM*	/	/	/	/	/
Cc1ccccc1OCc1n[nH]c(=S)n1Cc1ccccc1	50µM*	155%	-4	-19%	-15%	-29%
Cc1ccc(C(=O)N2CCC3(CC2)N=C(c2ccc(Br)cc2)NO3)cc1	30%	/	/	/	/	/
CC(C)(C)CC(=O)N1CCN(C2CCCCC2)CC1	2%	/	/	/	/	/
OC1CCCN(Cc2nnc(-c3ccccc3Cl)o2)C1 (configuration not stated)	1%	/	/	/	/	/
Cc1ccc(/C=N/NC(=O)c2cc(-c3ccncc3)nc3ccccc23)o1	8%	23%	-22	-4%	-7%	1%
Cc1cccc2c1-c1sc(C(=O)NCc3ccc(Cl)cc3)cc1CO2	-9%	17%	/	-26%	?	22%
O=C(Nc1ccccc1)c1nc2c(o1)CCN(Cc1ccc(F)c(Cl)c1)CC2	14%[176 µM]	/	/	/	/	/
Cn1nc(-c2ccc(OCC(=O)Nc3cccnc3)cc2)c2ccccc2c1=O	0%	-6%	0	-4%	-8%	-10%
Cc1ccc(/C=c2\sc3nc(-c4cccs4)nn3c2=O)o1	?	?	/	?	?	18µM*
COc1ccccc1/C=C/C=N/n1c(-c2cc(-c3ccccc3)n[nH]2)n[nH]c1=S	10µM*	25%	-52*	-17%	1%	?
Cc1cc(C)nc(S/C=C/C(=O)c2ccccc2F)n1	-8%	4.5µM*	2	-4%	-16%	-11%
CN(C)C(=N)c1ccc(N(C)C)cc1	-12%	/	/	/	/	/
Cc1cc(C)n(-c2nc3c(c(=O)n(CCc4ccccc4)c(=O)n3C)n2CCC(C)C)n1	27%	/	/	/	/	/
O=C(O)c1ccc(Cl)c2c1C1C=CCC1C(c1ccccn1)N2 (configuration not stated)	/	/	/	/	/	8.9µM*
C#CCN(C[C@@H]1[C@@H](OC(=O)Nc2cccs2)[C@@H](OC(=O)Nc2cccs2)Cn2c(=O)n(CCCCCC)c(=O)n21)S(=O)(=O)c1ccc(C)cc1	10µM*	/	-13	-4%	/	/
Cc1ccc(S(=O)(=O)NC(=O)c2cc(C)n(-c3cc(S(=O)(=O)N4CCOCC4)ccc3N3CCCC3)c2C)cc1	?	?	/	89µM*	-25%	?
CCc1ccc(Nc2ccc3cc(S(=O)(=O)N4CCCC4)ccc3n2)cc1	14µM*	/	/	/	/	/
CCOc1ccccc1-c1nc(-c2ccc(NC(=O)Cc3ccc(OC)cc3)cc2)no1	0%	?	5	?	-21%	32µM*
Cc1cc(=O)oc2cc(OCc3nc(C(C)(C)C)no3)ccc12	-23%	/	/	/	/	/
